# The list is not random: actives were taken first. Their share in the collection is about 8%.
# HCV inhibitor: HCV inhibition. Huh7.5.1 HCVcc-Cre infection, luciferase reporter, 44 h. Potency, µM (series often up to 41.8 µM), for inactives: at the top dose activity change, negative = inhibition, usual class: inhibitors. 340,000 compounds, 3.4% hits. AID 651820; active means well fitted inhibition curve with a large enough effect; inconclusive means small, poorly fitted or top-dose-only effect, or another doubt; inactive means no such curve, though single readings can be large or run the other way; further: potency means the concentration at half of the fitted maximal effect; on the % scale 0 is the no-effect control and ±100 the full control effect
#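 Compounds are dispensed onto cells plated 4 h earlier at 1,000 per well, with HCVcc-Cre virus (about 0.5 moi) added next. Following 44 h of culture, luminescent signal is measured for 15 sec after 15 min with substrate at room temperature.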
# SARS PLpro yeast: inhibitors of SARS-CoV papain-like protease in yeast; Potency, µM (titrated, usually from 32.9 µM), without a hit: top-dose activity, positive = growth rescue, most hits filed as activators; 330,000 compounds, 0.19% hits; S. cerevisiae expressing SARS-CoV PLpro, growth rescue; AID 485353; calls by dose curve; further: potency means the concentration at half of the fitted maximal effect; 0% is about no effect; nearly all actives have a fitted effect of over 55% in size
# HCMV inh: inhibitors of human cytomegalovirus. HFF cells, HCMV-luciferase reporter, 72 h; active compounds read low. activity change, negative = inhibition, % at 57.5 µM. 410,000 compounds, 4.5% hits; in the data active means activity change below about -60%; inconclusive means no clear call, values can overlap the other calls; inactive means above about -39%; further: on the % scale 0 is the no-effect control and ±100 the full control effect
#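 Inhibition of viral replication was scored as loss of reporter luminescence in HFFs infected with HCMV-luciferase (MOI 1 PFU/cell) for 72 h; compounds tested at 2 doses, normalized to buffer and Salinomycin controls.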
# MARV entry inh: blocks Marburg virus binding to or entry into cells. Potency, µM (titrated, usually from 37.8 µM), for inactives: at the top dose activity change, negative = inhibition, actives largely listed as inhibitors. 300,000 compounds, 1.8% hits. Marburg virus pseudotyped entry inhibition, cell reporter; calls by dose curve; tested in HEK293 cells; further: potency means the concentration at half of the fitted maximal effect; on the % scale 0 is the no-effect control and ±100 the full control effect
# Lassa entry inh: inhibitors of Lassa virus binding or cell entry | 300,000 compounds, 1.2% hits | Potency, µM (series often up to 37.9 µM), for the others: top-dose activity change, negative = inhibition, usual class: inhibitors | Lassa virus pseudotype entry inhibition, cell reporter; calls by dose curve; tested in HEK293 cells; further: potency means the concentration at half of the fitted maximal effect; on the % scale 0 is the no-effect control and ±100 the full control effect; nearly all actives have a fitted effect of over 50% in size
# FMDV inh: foot and mouth disease virus antiviral activity; FMDV antiviral cell-based qHTS; Potency, µM (top dose mostly 57.9 µM), for inactives: at the highest dose activity change, negative = inhibition, actives largely listed as inhibitors; 410,000 compounds, 1.2% hits; AID 1159524; calls by dose curve; tested in HEK293T cells; further: read-out not given here; potency means the concentration at half of the fitted maximal effect; on the % scale 0 is the no-effect control and ±100 the full control effect; nearly all actives have a fitted effect of over 45% in size
# * marks the source's active call; other numbers are inactive results; ? = inconclusive; · = no result given; [ ] = remark or other dose.
SMILES,HCV inhibitor,SARS PLpro yeast,HCMV inh,MARV entry inh,Lassa entry inh,FMDV inh
Cn1nccc1C(=O)NC1CCCc2c1cnn2-c1ccc(C(C)(C)C)cc1 (centres undefined),?,-8.0%,-61.2*,?,?,?
COc1cccc(NC(=O)CN(C)C(=O)c2ccccc2-c2nc3ccccc3s2)c1,-0.3%,0.5%,2.5,7.08µM*,-19.4%,-12.7%
CCOC(=O)[C@@](O)(C1C(=O)CC(C)(C)CC1=O)C(F)(F)F,·,·,·,15.4%[46.1 µM],·,·
Cc1nc2cc(NCc3nc4ccccc4n3Cc3ccccc3)ccc2n1C,-27.2%,-13.2%,13.5,10µM*,?,-30.0%
CSc1ccc(NC(=O)CSc2nc3[nH]c(=O)cc(O)c3s2)cc1,23.8%,15.0%,-15.0,·,·,-6.2%
C=CC[C@@H](CC(=O)N(CCO)Cc1ccccc1)C(=O)NC[C@H](OC(=O)[C@@H](CC=C)Cc1ccc(F)cc1)c1ccccc1,?,24.6%,-0.6,·,·,14.1µM*
Cc1ccc(C(=O)N2N=C(c3cccc(NS(C)(=O)=O)c3)CC2c2cccs2)cc1 (centres undefined),?,-1.2%,-60.0*,·,·,-12.4%
Cc1ccc(S(=O)(=O)c2nc(-c3ccccc3)oc2NCc2cccnc2)cc1,11.2µM*,2.4%,1.7,-17.0%,-28.3%,23.5%
C/C(=N\NC(=O)c1nnn(-c2nonc2N)c1CN(C)c1ccccc1)c1ccc(O)cc1,-0.5%,-1.3%,-60.5*,·,·,-9.8%
Cc1cccc(NCc2nc3ccccc3n2Cc2ccccc2)c1,-22.8%,-23.8%,18.3,?,7.4%,-14.9%
COc1ccc(NC(=O)CCOc2ccccc2F)cc1S(=O)(=O)N1CCCCC1,12.6µM*,0.0%,-5.6,?,?,?
CN1CCCC2(CCN(C(=O)c3cnccn3)CC2)C1,·,·,·,·,·,2.9%
CCOCCn1ccc2c(OCC(=O)Nc3ccc(OC)c(OC)c3)cccc2c1=O,?,0.2%,?,?,-9.5%,25.1µM*
COc1ccc(-c2csc(NC(=O)c3ccccc3NS(=O)(=O)c3ccc(C)cc3)n2)cc1,5.01µM*,-40.4%,-96.0*,12.6µM*,?,?
Cc1ccc2oc(=O)c3cnn(CC(=O)N4CCN(c5ccccc5F)CC4)c3c2c1,·,·,-0.7,1.0%[46.1 µM],15.2%[46.1 µM],0.0%
Cc1cc(NC(=O)CSc2nc(-c3cccs3)cc(C(F)(F)F)n2)no1,?,1.5%,?,?,?,·
OCCC1CN(Cc2cnc(-c3ccc(Cl)cc3)nc2)CCN1C1CCCC1 (centres undefined),7.08µM*,0.2%,?,?,-4.6%,?
Cc1cc(C)n2nc(C(=O)NCCc3ccccc3)nc2n1,8.5%,0.2%,54.5,-0.3%,?,27.0%
Cc1nc2ccccc2n(CC(=O)Nc2cc(Cl)cc(Cl)c2)c1=O,-28.4%,-0.9%,-60.6*,-11.8%,-23.1%,-27.7%
c1ccc(-c2c(-c3ccccc3)n(Cc3ccco3)c3ncnc(NCCCn4ccnc4)c23)cc1,?,-38.9%,·,?,?,?
CCOC(=O)c1ccc(NC(=O)CC2C(=O)N(c3cccc(OC)c3)C(=O)N2Cc2ccc(OC)cc2)cc1 (centres undefined),·,·,17.2,?,-23.8%[46.1 µM],-14.6%
COC(=O)c1cn(-c2ccccc2)nc1-c1ccccc1,11.2µM*,-0.4%,14.2,-20.8%,8.7%,-8.7%
Cc1sc2nc(SCC(=O)NCc3ccco3)n(Cc3ccccc3)c(=O)c2c1C,2.24µM*,6.1%,-14.9,-0.6%,-6.4%,-13.6%
O=C1[C@H]2[C@@H]3[C@@H](O)[C@H](O)CC(=NOCc4ccccc4)[C@H]3CC[C@H]2C(=O)N1Cc1ccc2c(c1)OCO2,·,·,·,-37.8%[14.2 µM],-19.0%[14.3 µM],·
CCOC(=O)c1sc2ccc(S(=O)(=O)N3CCOCC3)cc2c1N,-10.0%,-2.5%,-61.6*,-20.0%,-12.9%,?
SMILES,HCV inhibitor,SARS PLpro yeast,HCMV inh,MARV entry inh,Lassa entry inh,FMDV inh
COCCN1Cc2cccc(C(=O)Nc3ccc(C)c(F)c3)c2C1=O,·,·,-11.8,14.3%[46.1 µM],-0.2%[46.1 µM],-0.5%
Cc1ccccc1NC(=O)c1cccc(S(=O)(=O)N2CCCCC2)c1,0.0%,-7.7%,1.4,-12.7%[46.1 µM],-5.7%,8.0%
O=C(CSc1c2c(nc3ccccc13)CCCC2)NCc1ccco1,?,-3.6%,-35.4,9.2%,22.2%,-20.9%
Cc1ccc(NC(=O)CNc2cccc(Br)c2)cc1S(=O)(=O)N1CCOCC1,?,·,-26.5,·,·,-25.9%
COc1ccccc1Cn1c(/C=C/c2ccccc2)nc2ccccc21,10µM*,·,-24.5,?,?,-18.2%
COc1ccc(C)cc1NC(=O)CN(Cc1nnc(-c2ccc(Cl)cc2)o1)C1CCCC1,7.94µM*,-9.9%,-7.7,?,-0.9%,-1.9%
CCCn1c(NC(=O)C2CCN(S(=O)(=O)c3cccs3)CC2)nc2ccccc21,14.1µM*,-6.0%,-62.2*,12.6µM*,?,?
Cc1ccc2ccc(C(Nc3ccccc3)c3ccc(Cl)cc3)c(O)c2n1 (centres undefined),·,·,?,·,·,0.2%
CN1CCN(c2sc(S(C)(=O)=O)nc2S(=O)(=O)c2ccc(Cl)cc2)CC1,5.6%,4.6%,-80.0*,·,·,-4.0%
CC(=O)c1cccc(NC(=S)NCCC2=CCCCC2)c1,11.2µM*,15.3%,?,?,?,-0.1%
Nc1ccc2c(c1)C(=O)CCC2,·,·,-6.1,·,·,-3.1%
Cc1ccc(-c2c[nH]c(=S)n2-c2ccccc2)cc1,7.1%,8.4%,-36.0,·,·,-10.7%
Cc1cccc(CN2CCCC(C(=O)Nc3ccc(-c4cscn4)cc3)C2)c1 (centres undefined),·,-2.9%,-32.8,?,?,-17.3%
COc1cc(CNc2ccc(N3CCN(C(C)=O)CC3)cc2)ccc1OCc1ccc(F)cc1,0.7%,-2.3%,-72.9*,?,-7.4%,-16.1%
CC1CCN(c2ccc3c(c2)S(=O)(=O)c2cccc(C(=O)NC4CC4)c2C3=O)CC1,-8.1%,7.5%,-61.6*,·,·,21.1%
COc1ccc(N(C)C(=O)Nc2ccc3nsnc3c2)cc1,?,0.1%,-32.0,?,-28.8%[46.1 µM],0.3%
CC1CCC(C(=O)c2c(O)c3ccccc3oc2=O)CC1 (centres undefined),?,-6.4%,-100.2*,2.8%,2.3%,-7.9%
COc1ccc(-n2ncc3c(N4CCCCC4)ncnc32)cc1,?,-14.8%,·,·,·,10µM*
Cc1cc(C)c(NC(=O)c2ccc3c(c2)NC(=O)C(C)S3)c(C)c1 (centres undefined),?,-0.3%,-29.1,·,·,?
COc1ccc(NC(=O)CCS(=O)(=O)c2nc(-c3ccc4c(c3)OCO4)cc(C(F)(F)F)n2)cc1OC,·,·,10.1,-18.3%[46.1 µM],-1.0%[46.1 µM],-6.1%
CC(C)c1nc(NCCO)c(C#N)c2c1CCCC2,?,-3.0%,-65.7*,-27.4%[46.1 µM],3.4%,?

# Screens: PubChem BioAssay, National Center for Advancing Translational Sciences (NCATS)
